Experimental data published in PubChem BioAssay (Tox21).
Inconclusive results are not listed. Activity calls are given as the source filed them. Unless noted, calls come from the whole dose curve.

Key:
[1] = Nuclear factor erythroid 2-related factor 2/antioxidant responsive element (Nrf2/ARE) small molecule agonists: qHTS cell viability counter screen in human keratinocytes (AID 1919968; active = well fitted curve in the direction sought with a large enough effect in the repeat runs; an effect the other way counts as inactive or inconclusive; note: nearly all actives have a fitted effect of over 55% in size)
How it was run: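 Cells of the KeratinoSens line were plated at 1,500 per well and left for 5 h before compound transfer from DMSO stocks. After a 23 h incubation (37 C, 5% CO2), CellTiter-Fluor was added. Signal was taken as fluorescence intensity 1 h later.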

[2] = Nuclear factor erythroid 2-related factor 2/antioxidant responsive element (Nrf2/ARE) small molecule agonists: luciferase reporter gene qHTS assay in human keratinocytes (AID 1919969); note: nearly all actives have a fitted effect of over 35% in size
[3] = target: Gonadotropin-releasing hormone receptor (Homo sapiens) (UniProt P30968); experiment: Human gonadotropin-releasing hormone receptor (GnRHR) small molecule agonists, calcium flux assay in GnRHR-HEK293 cells (AID 1920063); note: nearly all actives have a fitted effect of over 35% in size
How it was run: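 Compounds dissolved in DMSO are pin-transferred onto dye-loaded GnRHR-HEK293 cells, which were seeded 18 h before at 37 C/5% CO2. Calcium signal is read as fluorescence intensity at 1 s intervals for 3 min.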

[4] = target: KiSS-1 receptor (Homo sapiens) (UniProt Q969F8); experiment: Human kisspeptin (KISS1R) small molecule agonists, calcium flux assay in KISS1R-HEK293 cells (AID 1920064; active = well fitted curve in the direction sought with a large enough effect in the repeat runs; an effect the other way counts as inactive or inconclusive)
How it was run: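 Cell line: HEK293, stable human KISS1R. Dye loading 1 h at 37 C after 18 h culture. Read: kinetic fluorescence, 480/540 nm, 3 min at 1 s intervals.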

[5] = G protein-coupled receptor (GPCR) small molecule agonists, calcium flux assay: HEK293 wild type cell line counter screen (AID 1920065)
How it was run: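 Tox21 10K compounds, 15 concentrations each in triplicate, pin-transferred in DMSO onto dye-loaded cells; kinetic read at 480/540 nm for 3 min, 1 s intervals.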

[6] = p53 small molecule agonists, cell-based qHTS assay with human liver microsomes (AID 1963577);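 note: p53 response element beta-lactamase reporter cells with liver microsomes plus NADPH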
How it was run: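 In this qHTS, p53 response-element beta-lactamase cells receive test compound together with a microsome/NADPH activating system (0.5 mg/mL final each) and are incubated 16 h at 37 C before LiveBLAzer fluorescence detection.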

[7] = p53 small molecule agonists, cell-based qHTS assay with rat liver microsomes (AID 1963578)
How it was run: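 Agonist mode in p53RE-bla reporter cells, with compounds co-incubated 16 h at 37 C alongside 0.5 mg/mL rat liver microsomes and 0.5 mg/mL NADPH (final), followed by a 2 h LiveBLAzer detection step.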

[8] = p53 small molecule agonists, cell-based qHTS assay with human liver microsomes: qHTS cell viability counter screen (AID 1963579); note: nearly all actives have a fitted effect of over 45% in size
How it was run: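 Metabolically activated exposure: compounds, human liver microsomes and NADPH (0.5 mg/mL final apiece) were added to p53RE-bla cells seeded 5 h earlier, left 16 h at 37 C, and then assessed for viability by CellTiter-Glo luminescence.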

[9] = p53 small molecule agonists, cell-based qHTS assay with rat liver microsomes: qHTS cell viability counter screen (AID 1963580); note: nearly all actives have a fitted effect of over 45% in size
How it was run: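 Cytotoxicity counter screen: intracellular ATP read by CellTiter-Glo luminescence in the p53 reporter wells. HCT-116 p53RE-bla cells were treated for 16 h at 37 C alongside rat liver microsomes and NADPH, each 0.5 mg/mL final.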

[10] = p53 small molecule agonists, cell-based qHTS assay: qHTS cell viability counter screen (AID 1963581); note: nearly all actives have a fitted effect of over 45% in size
How it was run: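 ATP content measured by luminescence in HCT-116 p53RE-bla cells treated 16 h at 37 C, same wells as the reporter screen.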

[11] = p53 small molecule agonists, cell-based qHTS assay (AID 1963582; active = well fitted activation curve with a large enough effect in the signal ratio in the repeat runs, not every such curve was filed as active; the % refers to the signal ratio)
How it was run: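 16 h compound exposure (37 C) of p53 response element–bla cells, preceded by 5 h recovery at 37 C/5% CO2; read-out via LiveBLAzer B/G FRET substrate, 2 h RT, fluorescence intensity.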

[12] = target: 5-hydroxytryptamine receptor 2A (Homo sapiens) (UniProt P28223); experiment: 5-hydroxytryptamine receptor 2A (HTR2A) small molecule antagonists, cell-based qHTS assay (AID 1963586); note: nearly all actives have a fitted effect of over 45% in size
How it was run: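 CHO cells stably expressing human HTR2A were plated for 18 h at 37 C, then loaded with calcium dye for 1 h. Compounds were preincubated 5 min at room temperature before DOI (4 nM solution) was added. Kinetic fluorescence was read for 3 min.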

[13] = target: 5-hydroxytryptamine receptor 2A (Homo sapiens) (UniProt P28223); experiment: 5-hydroxytryptamine receptor 2A (HTR2A) small molecule agonists, cell-based qHTS assay (AID 1963587); note: nearly all actives have a fitted effect of over 30% in size
How it was run: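 Kinetic calcium-flux fluorescence (2 min, 1 sec intervals) after compound addition in agonist mode. HTR2A-CHO cells were cultured 18 h, then dye-loaded 1 h at 37 C.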

[14] = target: Muscarinic acetylcholine receptor M1 (Homo sapiens) (UniProt P11229); experiment: Cholinergic receptor muscarinic 1 (CHRM1) small molecule antagonists, cell-based qHTS assay (AID 1963588); note: nearly all actives have a fitted effect of over 40% in size
How it was run: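 Compounds were tested at 15 concentrations in three independent runs. Dye-loaded CHRM1-CHO cells were exposed 5 min at room temperature before stimulation by acetylcholine added at 50nM. Intracellular calcium was read kinetically on FDSS for 3 min.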

[15] = target: Muscarinic acetylcholine receptor M1 (Homo sapiens) (UniProt P11229); experiment: Cholinergic receptor muscarinic 1 (CHRM1) small molecule agonists, cell-based qHTS assay (AID 1963589); note: nearly all actives have a fitted effect of over 35% in size
How it was run: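 Homogeneous fluorescence calcium flux, agonist mode. Human M1-expressing CHO cells; compound dosed at 15 concentrations, three independent runs; signal sampled every 1 sec.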

[16] = cAMP Responsive Elements (CRE) small molecule agonists, cell-based qHTS assay (AID 1963590)
How it was run: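 HEK 293T cells stably bearing CRE-bla were plated at 2,000 cells per well and rested 18 h. Compounds, positive controls or DMSO were added for 3 h at 37 C. LiveBLAzer B/G substrate was then loaded for 2 h at room temperature.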

[17] = cAMP Responsive Elements (CRE) small molecule antagonists, cell-based qHTS assay (AID 1963591; active = well fitted inhibition curve with a large enough effect in the signal ratio in the repeat runs, not every such curve was filed as active; the % refers to the signal ratio)
How it was run: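 First, CRE-bla HEK293T cells settled 18 h at 37 C. Next, compound and 0.25 uM final NKH477 were applied for 3 h. Last, LiveBLAzer B/G substrate was loaded for 2 h at room temperature.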

[18] = target: Beta-2 adrenergic receptor (Homo sapiens) (UniProt P07550); experiment: Adrenergic beta2 receptor (ADRB2) small molecule antagonists, cell-based qHTS assay (AID 1963592); note: series mostly up to about 92 µM; nearly all actives have a fitted effect of over 50% in size
How it was run: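 Assay format: CHO-ADRB2 cells, 18-20hr seeding at 37C/5% CO2, then compound plus 1nM isoproterenol agonist mix for 0.5hr RT. Homogeneous time-resolved fluorescence cAMP detection after 1hr, expressed as 665/615 nm ratio.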

[19] = target: Beta-2 adrenergic receptor (Homo sapiens) (UniProt P07550); experiment: Adrenergic beta2 receptor (ADRB2) small molecule agonists, cell-based qHTS assay (AID 1963593);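 note: CHO cells stably overexpressing human ADRB2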
How it was run: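 CHO cells stably over-expressing ADRB2 were plated overnight at 37C, then dosed with compounds plus a stimulation mix containing 100uM IBMX and 25uM Ro-20-1724 for 0.5hr at room temperature. cAMP was measured by HTRF competition, 1hr.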

[20] = target: D(2) dopamine receptor (Homo sapiens) (UniProt P14416); experiment: Dopamine D2 receptor (DRD2) small molecule agonists, cell-based qHTS assay (AID 1963594); note: nearly all actives have a fitted effect of over 35% in size
How it was run: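 cAMP accumulation in DRD2-HEK293 cells measured by HTRF after 1 h detection; compounds added 10 min before NKH477 (200nM […]) forskolin-analogue stimulation, 30 min at room temperature, with Ro20-1724 present at 0.1 mM final.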

Measured: Potency

KiSS-1 receptor (Homo sapiens), sequence (Q969F8 whole entry, looked up): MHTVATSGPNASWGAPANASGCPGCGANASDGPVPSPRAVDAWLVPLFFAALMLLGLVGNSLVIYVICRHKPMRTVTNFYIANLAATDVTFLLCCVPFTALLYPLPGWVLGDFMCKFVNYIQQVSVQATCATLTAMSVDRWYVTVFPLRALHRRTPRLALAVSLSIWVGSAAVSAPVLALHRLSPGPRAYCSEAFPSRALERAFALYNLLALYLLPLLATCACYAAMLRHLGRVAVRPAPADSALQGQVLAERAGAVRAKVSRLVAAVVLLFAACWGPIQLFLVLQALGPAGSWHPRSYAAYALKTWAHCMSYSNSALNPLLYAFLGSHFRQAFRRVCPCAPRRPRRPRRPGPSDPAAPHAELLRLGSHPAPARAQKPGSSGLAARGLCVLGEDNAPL
Muscarinic acetylcholine receptor M1 (Homo sapiens), sequence (P11229 whole entry, looked up): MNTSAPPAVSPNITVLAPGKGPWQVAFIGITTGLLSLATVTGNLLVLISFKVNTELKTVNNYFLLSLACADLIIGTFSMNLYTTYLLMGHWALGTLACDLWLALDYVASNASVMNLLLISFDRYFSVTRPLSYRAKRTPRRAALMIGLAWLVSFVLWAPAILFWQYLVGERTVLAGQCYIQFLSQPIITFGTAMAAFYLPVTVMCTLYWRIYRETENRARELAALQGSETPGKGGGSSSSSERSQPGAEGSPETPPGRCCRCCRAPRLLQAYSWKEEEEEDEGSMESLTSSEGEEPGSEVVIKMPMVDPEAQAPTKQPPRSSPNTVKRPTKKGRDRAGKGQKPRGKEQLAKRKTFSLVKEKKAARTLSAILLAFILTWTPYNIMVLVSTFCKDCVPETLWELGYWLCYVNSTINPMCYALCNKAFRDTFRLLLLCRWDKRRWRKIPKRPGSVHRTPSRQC
5-hydroxytryptamine receptor 2A (Homo sapiens), sequence (P28223 whole entry, looked up): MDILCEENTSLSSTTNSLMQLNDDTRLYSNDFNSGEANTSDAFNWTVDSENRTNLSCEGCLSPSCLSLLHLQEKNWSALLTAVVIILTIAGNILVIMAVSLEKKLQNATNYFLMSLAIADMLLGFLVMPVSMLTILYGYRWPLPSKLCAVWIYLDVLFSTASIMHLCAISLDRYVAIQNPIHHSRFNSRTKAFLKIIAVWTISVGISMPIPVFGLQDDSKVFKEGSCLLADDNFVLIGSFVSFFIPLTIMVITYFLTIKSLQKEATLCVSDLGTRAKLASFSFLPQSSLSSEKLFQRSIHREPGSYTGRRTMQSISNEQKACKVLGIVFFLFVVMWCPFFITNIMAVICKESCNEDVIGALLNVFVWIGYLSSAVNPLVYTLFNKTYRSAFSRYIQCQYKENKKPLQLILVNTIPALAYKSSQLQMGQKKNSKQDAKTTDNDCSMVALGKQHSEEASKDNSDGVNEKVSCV
Gonadotropin-releasing hormone receptor (Homo sapiens), sequence (P30968 whole entry, looked up): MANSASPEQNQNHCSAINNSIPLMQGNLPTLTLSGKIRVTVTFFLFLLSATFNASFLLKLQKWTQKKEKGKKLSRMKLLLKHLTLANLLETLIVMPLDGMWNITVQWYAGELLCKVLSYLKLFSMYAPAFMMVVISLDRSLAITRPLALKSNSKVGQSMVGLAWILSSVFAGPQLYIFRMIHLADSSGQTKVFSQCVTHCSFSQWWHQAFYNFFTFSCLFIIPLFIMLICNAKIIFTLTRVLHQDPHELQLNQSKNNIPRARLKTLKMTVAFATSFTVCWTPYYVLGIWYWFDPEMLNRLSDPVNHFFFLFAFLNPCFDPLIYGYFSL
D(2) dopamine receptor (Homo sapiens), sequence (P14416 whole entry, looked up): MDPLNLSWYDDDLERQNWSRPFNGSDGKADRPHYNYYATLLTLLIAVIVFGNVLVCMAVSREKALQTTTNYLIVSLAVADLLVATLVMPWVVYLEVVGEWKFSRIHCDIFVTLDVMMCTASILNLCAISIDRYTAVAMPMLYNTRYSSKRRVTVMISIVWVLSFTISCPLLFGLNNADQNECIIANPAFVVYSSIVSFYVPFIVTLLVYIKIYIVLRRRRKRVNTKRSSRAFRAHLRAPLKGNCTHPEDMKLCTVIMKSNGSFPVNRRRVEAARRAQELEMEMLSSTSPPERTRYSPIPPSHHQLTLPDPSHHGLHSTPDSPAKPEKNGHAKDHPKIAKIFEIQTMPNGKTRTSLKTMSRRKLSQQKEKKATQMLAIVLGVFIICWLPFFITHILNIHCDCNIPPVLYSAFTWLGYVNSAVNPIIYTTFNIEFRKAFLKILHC
Beta-2 adrenergic receptor (Homo sapiens), sequence (P07550 whole entry, looked up): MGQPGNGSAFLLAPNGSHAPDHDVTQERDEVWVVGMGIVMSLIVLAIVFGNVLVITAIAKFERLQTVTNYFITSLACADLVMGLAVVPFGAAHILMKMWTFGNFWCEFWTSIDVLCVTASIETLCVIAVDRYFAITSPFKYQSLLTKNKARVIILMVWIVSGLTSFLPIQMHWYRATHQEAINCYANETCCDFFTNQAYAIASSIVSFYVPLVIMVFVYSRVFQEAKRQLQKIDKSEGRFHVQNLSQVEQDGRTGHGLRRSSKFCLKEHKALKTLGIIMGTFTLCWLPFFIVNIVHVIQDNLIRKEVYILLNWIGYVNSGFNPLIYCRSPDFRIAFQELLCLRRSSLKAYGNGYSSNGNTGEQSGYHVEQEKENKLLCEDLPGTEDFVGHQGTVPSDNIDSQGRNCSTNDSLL

CC(=O)/C=C/c1ccco1
inactive: all assays above

NS(=O)(=O)c1ccc(NC(=O)CCC(=O)O)cc1
inactive: all assays above

Cc1ccc(C(C)c2ccc(C)c(C)c2)cc1C
inactive: all assays above

O=C(O)CNC(=O)c1ccccc1I
inactive: all assays above

CC(C)OC(C)C
inactive: all assays above

C=CCOC(=O)CCCCCCCC
inactive: all assays above

CCCCC(CC)COCCC#N (stereo not given)
inactive: all assays above
